We go through 113 compounds from PubChem BioAssay AID488969 (Vanderbilt High Throughput Screening Facility, 2010).

Over roughly 110,000 compounds, “z-score” has its median near -0.1; the highest 2% begin near 2. The full list was thinned out, with the highest values kept by preference. Calls of active or inactive are those of the source.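 Rule for the calls: active = z-score in the third read window above 3 or below -3; inactive = the rest.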

The assay deals with Metabotropic glutamate receptor 8 (Rattus norvegicus) (UniProt P70579). Briefly: rat mGluR8 modulators via GIRK flux, primary screen, cell-based, thallium flux, HTS (AID 488969). To be noted: HEK293 rat mGluR8, GIRK (G protein-gated inwardly rectifying potassium channel) thallium flux, FluoZin2; at 10 µM; stronger effect = higher value; submaximal glutamate (EC20) added with thallium.
Chain of Metabotropic glutamate receptor 8 (Rattus norvegicus) (P70579 whole entry, looked up): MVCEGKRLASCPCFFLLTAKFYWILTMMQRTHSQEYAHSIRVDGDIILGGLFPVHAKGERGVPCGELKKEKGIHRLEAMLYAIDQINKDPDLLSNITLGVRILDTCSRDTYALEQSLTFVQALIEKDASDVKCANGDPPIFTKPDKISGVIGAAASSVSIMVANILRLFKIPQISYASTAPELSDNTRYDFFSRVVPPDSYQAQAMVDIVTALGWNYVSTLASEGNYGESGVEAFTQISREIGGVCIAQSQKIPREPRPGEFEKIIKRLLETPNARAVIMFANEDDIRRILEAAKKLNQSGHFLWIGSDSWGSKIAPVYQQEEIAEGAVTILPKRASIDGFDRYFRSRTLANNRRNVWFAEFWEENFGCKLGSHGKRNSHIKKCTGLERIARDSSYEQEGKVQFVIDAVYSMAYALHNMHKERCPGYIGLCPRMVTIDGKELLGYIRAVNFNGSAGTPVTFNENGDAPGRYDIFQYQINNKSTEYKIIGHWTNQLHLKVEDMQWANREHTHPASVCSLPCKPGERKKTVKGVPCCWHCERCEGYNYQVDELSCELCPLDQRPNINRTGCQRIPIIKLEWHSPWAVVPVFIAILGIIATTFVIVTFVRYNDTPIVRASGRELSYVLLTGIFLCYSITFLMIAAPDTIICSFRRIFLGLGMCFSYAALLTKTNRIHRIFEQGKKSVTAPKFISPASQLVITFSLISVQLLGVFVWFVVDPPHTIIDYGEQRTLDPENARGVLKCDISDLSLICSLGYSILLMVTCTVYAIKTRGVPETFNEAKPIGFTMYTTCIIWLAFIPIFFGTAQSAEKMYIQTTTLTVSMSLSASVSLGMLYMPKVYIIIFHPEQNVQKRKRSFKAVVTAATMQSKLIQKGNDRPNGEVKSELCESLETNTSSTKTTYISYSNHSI
In turn, `COc1cc(C(=S)N2CCCC2)ccc1O` had a z-score of 0.115.
The compound `COc1cccc(C(=O)/C=C/Nc2cccc(O)c2)c1` registered a z-score of -0.665.
The same measure for `CCOC(=O)c1cnc2cc3c(cn2c1=O)CCCC3`: 0.699.
The same measure for `Cc1ccc(C)n1-c1sc2c(c1C#N)CCCC2`: -0.0485.
The same measure for `S=C(NCc1cccs1)Nc1cccc(Cl)c1`: 4.52 (active); for `CCOc1ccc(Cc2c(Cl)nc(SC)nc2N(C)C)cc1`: -0.458; for `O=C(Cc1csc(N2CCOCC2)n1)N/N=C/c1ccc(Cl)cc1Cl`: -0.885.
In the case of `O=C(NC(=S)Nc1ccc(N2CCCCC2)cc1)c1ccco1`, the z-score was -1.53.
For `Cc1ccc(OCCNC(=O)/C=C/c2ccccc2)cc1C`, the z-score is -0.203.
The same measure for `Cc1ccc(Nc2nc3nonc3nc2N(C)C)cc1`: -0.0276.
The same measure for `O=C(NC(=S)NC1CC1)c1cccnc1`: 0.798.
The same measure for `COc1cc(Nc2nc3ccccc3n3nnnc23)cc(OC)c1OC`: -0.0435; for `CCOC(=O)N1CCN(C(=O)c2nc3ccccc3s2)CC1`: 2.8; for `CN(C)c1ccnc(NCc2ccccc2)c1C#N`: -0.278.
On to `COC(=O)c1c(NC(=O)COC(=O)[C@@H](NS(=O)(=O)c2ccc(C)cc2)C(C)C)sc2c1CCC2`, for which the z-score came out at 2.02.
The same measure for `O=C(Nc1ccc(Oc2ccc3ccccc3c2)cc1)c1ccco1`: 0.388; for `CNC(=S)N/N=C(\C)c1ccc(N2CCOCC2)cc1`: 0.456; for `O=C(Nc1nc(-c2ccccc2)cs1)c1ccc(Br)o1`: 2.96.
`Cc1cc(C)nc(NS(=O)(=O)c2ccc(NC(=O)CCC3COc4ccccc4O3)cc2)n1` (stereo not drawn) returned a z-score of -0.4.
The same measure for `CC1CCCCC1NC(=O)COC(=O)c1ccc2c(c1Cl)C(=O)c1ccccc1C2=O` (stereo not drawn): -0.0566; for `CCCc1ccc(OCC(=O)NNC(=S)NC(=O)c2ccco2)cc1`: 5.78 (active).
As for `Cc1ccc(F)cc1NC(=O)Cc1nn(C)c(=O)c2ccccc12`, the z-score is -0.0938.
Turning to `CCC1CCCCN1CC(=O)c1c(C)[nH]c2ccccc12` (stereo not drawn), the z-score came out at -0.699.
`O=C(c1ccccc1)c1ccc(OCCCN2CCCCC2)cc1`: the z-score is 1.54.
In turn, `COc1cc(C2CC(=O)c3c(ccc4ccccc34)N2)ccc1O` (stereo not drawn) returned a z-score of 0.11.
The same measure for `CCOc1ccccc1-c1nc(C(N)=O)c2[nH]c(=O)n(-c3cccc(C)c3)c2n1`: -1.43; for `O=C(Nc1nc2ccc(F)cc2s1)C1CCCO1` (stereo not drawn): 0.535.
Consider `NC(=O)C(Cc1ccccc1)NS(=O)(=O)c1ccc(N2CCCC2=O)cc1` (stereo not drawn), for which the z-score is 0.443.
The compound `Cc1ccc(S(=O)(=O)N2CCOCC2)cc1NC(=O)Cn1ccsc1=N` came in with a z-score of 0.262.
The compound `CCOC(=O)C1=C(C)OC(N)=C(C#N)C1c1cncc(-c2ccc(F)cc2)c1` (stereo not drawn) returned a z-score of 2.92.
The same measure for `CCOc1ccc(C(=O)CC(=O)C(=O)NCCc2ccc(OC)c(OC)c2)cc1`: -0.0424; for `Cc1cccc(C(=O)Nc2nnc(SCC(=O)Nc3ccc4c(c3)oc3ccccc34)s2)c1`: -0.242; for `CCc1ccc(OCC(O)CN2CCC(CN3C(=O)c4cccc5cccc(c45)C3=O)CC2)cc1` (stereo not drawn): -0.57.
Compound `CC(C)CNC(=S)Nc1ccc(Oc2ccccc2)cc1` had a z-score of 2.69.
`COc1ccccc1N(CC(=O)NCc1cccnc1)S(C)(=O)=O` yielded a z-score of 0.0794.
`O=C(Nc1nnc(-c2ccccc2)o1)c1cc(Cl)sc1Cl`: the z-score was 11.3 (active).
`CSc1ccc(/C=c2\s/c(=C\C(=O)C(C)(C)C)n(CC(=O)NCCC3=CCCCC3)c2=O)cc1` displayed a z-score of -0.0802.
For the compound `Cc1ncsc1CCOC(=O)C1C2CC3CC(C2)CC1C3` (stereo not drawn), the z-score is 0.00939.
The same measure for `COc1cc(OC)c(NC(=O)CCNC(=O)Cn2ccc3ccccc3c2=O)cc1Cl`: -0.293; for `Cc1nnc(NC(=O)Cc2cccs2)s1`: 2.4; for `Cc1nn(-c2ccccc2)c(Cl)c1C(=O)OC(C)C(=O)Nc1ccc2c(c1)OCO2` (stereo not drawn): -0.936.
`Cc1cc(Cl)ccc1OCC(=O)NC1CCCC1` showed a z-score of 0.0341.
Compound `CCOC(=O)c1cc2sccc2n1CC(=O)N1CCCC1` showed a z-score of -0.278.
The same measure for `NC(=O)c1cccnc1Nc1ccccc1Cl`: -0.423.
The same measure for `COc1ccccc1OCc1ccc(C(=O)Nc2ccccc2F)cc1`: -0.156.
`O=C(NC(=S)Nc1ccccc1)c1ccc(-c2ccccc2)cc1` displayed a z-score of 0.0142.
`O=C(NNC(=S)NC1CCCCC1)c1sc2ccccc2c1Cl` gave a z-score of -0.163.
Regarding `S=c1[nH]nc(-c2cc3c(s2)-c2ccccc2CC3)o1`, the z-score was 16.3 (active).
Turning to `Cc1ccc(S(=O)(=O)c2nc(S(C)(=O)=O)sc2N(C)C)cc1`, the z-score is 0.113.
On to `COc1cc(N2C(=O)c3ccccc3C2=O)c(Cl)cc1C(=O)OCC(=O)NCc1ccco1`, for which the z-score was 0.165.
`Cc1ccc(S(=O)(=O)N(C)CC(=O)O/N=C(\N)c2ccc([N+](=O)[O-])cc2)cc1` showed a z-score of -0.621.
In turn, `COC(=O)c1ccc(NC(=S)Nc2ccccc2)cc1` showed a z-score of 0.0759.
In the case of `Cc1cc(NS(=O)(=O)c2ccc(NC(=O)c3oc4ccccc4c3C)cc2)no1`, the z-score was 0.155.
With `COc1cccc(C(=O)NC(=S)Nc2ccc(N3CCCC3)cc2)c1` the figure was -0.087; with `C=CCn1c(SCC(=O)Nc2sccc2C(N)=O)nc2ccc(Cl)cc2c1=O`, 5.23 (active).
`COc1ccc(C(=O)NC(=S)N2CC(C)OC(C)C2)cc1` (stereo not drawn) had a z-score of 0.0339.
The same measure for `C=C(C)C1CC=C(C)/C(=N/NC(=O)COc2cccc3ccccc23)C1` (stereo not drawn): 0.0808; for `COc1cc(C(=O)Nc2ccc3c(c2)OCCO3)ccc1OC(C)C`: 2.41.
With `CC(=O)Nc1ccc(NC(=O)Cc2sc(C)nc2-c2ccc(C)cc2)cc1` the figure was -0.345; with `CC(C(=O)Nc1ccc(F)c(F)c1F)N(C)CC(=O)Nc1ccccc1Br` (stereo not drawn), -0.465.
For the compound `O=c1c2cc3c(cc2[nH]c(=S)n1Cc1ccco1)OCO3`, the z-score stood at 2.77.
With `Cc1cc(=O)c2ccccc2[nH]1` the figure was 0.0595.
On to `C/C(=N\Nc1ccc(C(=O)O)cc1)c1nc2ccccc2n1C`, for which the z-score is -0.702.
With `Cc1cc(C)c2c(N=NN3CCCCC3)[nH]nc2n1` the figure was -0.0999; with `O=c1c2ccccc2ncn1CCCOc1ccccc1[N+](=O)[O-]`, -0.198.
As for `COc1ccc(-c2nnc(NC(=O)c3ccc(F)cc3)o2)cc1`, the z-score is 5.46 (active).
Turning to `COc1ccccc1NC(=O)c1ccc(S(=O)(=O)N2CCOCC2)cc1`, the z-score was 0.986.
On to `O=C1/C(=C/c2cccnc2)Oc2cc(OS(=O)(=O)c3ccc(Cl)cc3)ccc21`, for which the z-score was 0.0689.
The compound `O=C(CSc1cnc2ccccc2n1)NC1CCCC1` returned a z-score of -0.494.
The same measure for `CN(C)CCn1c(NC(=O)c2ccc(Cl)cc2)nc2ccccc21`: 0.381; for `O=c1[nH]c(CN2CCN(c3ccccc3)CC2)nc2ccccc12`: 0.214; for `CCN(CC)c1ccc(NC(=O)c2nc3nc(C)cc(C(F)F)n3n2)cc1`: 3.02 (active).
With `Cc1ccc(-c2nn(CC(=O)Nc3ccc4c(c3)nc3n4CCOC3)c(=O)c3ccccc23)cc1` the figure was -0.236; with `CC1CCc2sc(C(=O)N/N=C/C3CCCCC3)cc2C1` (stereo not drawn), -0.764.
The same measure for `COc1cccc(N(C(=O)Cn2nnc(-c3ccc(C)o3)n2)C(C(=O)NC(C)(C)C)c2cccs2)c1` (stereo not drawn): 0.439; for `CS(=O)(=O)c1ccc2nc(NC(=O)Nc3ccc(Cl)c(Cl)c3)sc2c1`: 3.23 (active); for `O=C(CN1CCN(C(c2ccccc2)c2ccccc2)CC1)N1CCOCC1`: -0.28.
Regarding `O=C(NCC1CCCO1)C(c1cccs1)N(Cc1cccs1)C(=O)Cn1nnc(-c2cccs2)n1` (stereo not drawn), the z-score was -0.109.
Take `Cc1ccc(C)c(NC(=O)CNS(=O)(=O)c2ccccc2)c1`: the z-score was -0.144.
With `Cc1cc(NC(=O)c2c(F)cccc2Cl)n(-c2nc3ccccc3[nH]2)n1` the figure was 3.06 (active); with `CCCC(=O)Nc1cc(-c2nnc(OC)c3ccccc23)ccc1N1CCOCC1`, -0.445.
The same measure for `COc1cccc(Nc2nc(C)cc(C)c2C#N)c1`: -0.0986.
With `Cc1ccccc1-c1nc(-c2ccc(NC(=O)c3ccc(Br)o3)cc2)no1` the figure was 0.0114; with `COc1ccc(C2C3=C(CC(C)(C)CC3=O)Oc3ncn(Cc4ccccc4)c(=N)c32)cc1` (stereo not drawn), 2.84; with `COc1ccc(C(=O)NCc2nnc(SCC(=O)NCc3ccc(F)cc3)o2)cc1`, -0.134.
Turning to `CCOc1ccc(-c2nnn(CC(=O)NCc3ccco3)n2)cc1OCC`, the z-score was determined as 0.241.
With `CCOC(=O)c1cnc2c(C)c(Cl)ccc2c1Nc1ccc(S(=O)(=O)Nc2ncccn2)cc1` the figure was 9.28 (active).
With `O=C(c1cc(-c2ccccc2)on1)N1CCCC1` the figure was 3.32 (active); with `C/C(=N\NC(=O)c1ccccc1C)c1cccc([N+](=O)[O-])c1`, -0.192.
With `CC(C#N)Sc1ncnc2sc3c(c12)CCC3` (stereo not drawn), the z-score is 0.00954.
With `O=C(N/N=C\c1ccc(Cl)s1)c1cccs1` the figure was 8.64 (active); with `O=C(COc1ccc(S(=O)(=O)NC2CCCCC2)cc1Cl)Nc1ccc2c(c1)OCO2`, 0.2; with `COC(=O)c1ccc(Cl)c(NC(=O)CN2CCOCC2)c1`, 0.185.
`CC(CCc1ccccc1)NC(=O)Cc1ccc([N+](=O)[O-])cc1` (stereo not drawn) gave a z-score of -1.51.
With `CCn1c(SCc2nc(-c3ccccc3)no2)nnc1-c1cccs1` the figure was 1.84; with `CCCn1c(=S)[nH]c2cc(C(=O)N3CCN(c4ccccc4OC)CC3)ccc2c1=O`, 0.596.
With `O=C(NC(=S)Nc1ccc(Cl)cn1)C(c1ccccc1)c1ccccc1` the figure was 0.284; with `CCN(CC)CCNC(=O)c1c(C)n(-c2ccccc2)c2cc(Br)c(OC)cc12`, 2.84.
With `CCOC(=O)c1c(NC(=O)C2CCCN(S(=O)(=O)c3ccccc3)C2)sc2c1CCCC2` (stereo not drawn) the figure was 0.269; with `CN(C)c1ccc(/C=C/c2nnnn2-c2ccccc2)cc1`, -0.556; with `O=C(CCC(=O)c1ccc(F)cc1)Nc1ccccc1Cl`, 0.266.
As to `Cc1ccc(NC(=O)CSc2nc3ccccc3c3nc(CCc4c(C)n[nH]c4C)nn23)cc1F`, the z-score was found to be -0.264.
With `CCCC(=O)NC(=S)Nc1cccc(NC(=O)c2ccc(Cl)cc2Cl)c1` the figure was -0.0719.
With `CN1CCN(S(=O)(=O)c2ccc(Br)s2)CC1` the figure was -0.0381; with `O=C(NCc1ccncc1)C(=O)Nc1nc(C23CC4CC(CC(C4)C2)C3)cs1`, 0.792.
For `S=c1[nH]nc(-c2ccco2)n1/N=C/c1ccc(Cl)c(Cl)c1`, the z-score came to 1.59.
Compound `COC(=O)C(CC(=O)c1ccc(Cl)cc1)c1ccc(C)cc1` (stereo not drawn) gave a z-score of -0.155.
The same measure for `CC(NC(=O)C1CCCCC1)C(=O)NC1=NCCS1` (stereo not drawn): 0.00509; for `Cc1ccc2nc(SCC(=O)NC3CCCc4ccccc43)[nH]c2c1` (stereo not drawn): 0.164; for `CC(C)C(=O)Nc1nnc(-c2ccccc2)o1`: 0.162.
The compound `CC(C)(C)NC(=O)Cn1nnc(-c2ccc(Cl)cc2)n1` came in with a z-score of -0.11.
With `O=C(NC(=S)Nc1nc2c(s1)CCCC2)c1ccccc1` the figure was 4.37 (active); with `Cc1ccc(O)c(NC(=S)NC(=O)c2ccc(-c3ccc(Cl)cc3)o2)c1`, 0.233.
